Measurements published in PubChem BioAssay (NCI).
Compounds without any hit were thinned out: in the full panel of roughly 83,000, 20% have a hit.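 The endpoint reported here, percent growth, reads 100 for growth as untreated, 0 for no net growth and -100 for all cells dead.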 Values without a mark were called inactive. The source made the active and inactive calls. Rule for the calls: active = growth percent below 10; inactive = the rest.

Legend:
Test in all cases: NCI-60 one-dose screen, 48 h (100 = growth as untreated, 0 = no growth, -100 = all killed)
[1] = test system: SK-MEL-2 melanoma; details: 10 µM unless noted
[2] = test system: EKVX NSCLC; details: 10 µM unless noted
[3] = test system: SN12C renal; details: 10 µM unless noted
[4] = test system: UO-31 renal; details: 10 µM unless noted
[5] = test system: TK-10 renal; details: 10 µM unless noted
[6] = test system: ACHN renal; details: 10 µM unless noted
[7] = test system: CAKI-1 renal; details: 10 µM
[8] = test system: A498 renal; details: 10 µM unless noted
[9] = test system: CCRF-CEM leukemia; details: 10 µM unless noted
[10] = test system: MOLT-4 leukemia; details: 10 µM unless noted
[11] = test system: SR leukemia; details: 10 µM unless noted
[12] = test system: RPMI-8226 leukemia; details: 10 µM unless noted
[13] = test system: OVCAR-8 ovarian; details: 10 µM unless noted
[14] = test system: OVCAR-5 ovarian; details: 10 µM unless noted
[15] = test system: OVCAR-4 ovarian; details: 10 µM unless noted
[16] = test system: SK-OV-3 ovarian; details: 10 µM unless noted
[17] = test system: IGROV1 ovarian; details: 10 µM unless noted
[18] = test system: HS 578T breast; details: 10 µM unless noted
[19] = test system: NCI/ADR-RES ovarian; details: 10 µM unless noted
[20] = test system: OVCAR-3 ovarian; details: 10 µM unless noted

| Compound | growth [1] | growth [2] | growth [3] | growth [4] | growth [5] | growth [6] | growth [7] | growth [8] | growth [9] | growth [10] | growth [11] | growth [12] | growth [13] | growth [14] | growth [15] | growth [16] | growth [17] | growth [18] | growth [19] | growth [20] |
| --- | --- | --- | --- | --- | --- | --- | --- | --- | --- | --- | --- | --- | --- | --- | --- | --- | --- | --- | --- | --- |
| COc1ccc(/C=N/Nc2nc(Nc3ccccc3)nc(Nc3ccc(S(N)(=O)=O)cc3)n2)cc1 | 68.9% | 88.5% | 80.2% | 77.9% | 107% | 75.2% | 76% | 61.7% | 45.9% | 44.5% | 48.5% | 47.7% | 67.6% | 85.6% | 66.2% | 105% | 58.7% | 58.3% | 96.3% | – |
| CCN(CC)Cc1c(-c2cccc(OC(F)(F)F)c2)[nH]c2ccc(N3CCCC3)cc2c1=O | 106% | 90.6% | 93.3% | 77.7% | 124% | 98.4% | 77.3% | 104% | 98.4% | 69.4% | 91.4% | – | 96.2% | 92.5% | 101% | 111% | 79.6% | 87.3% | 92.5% | 104% |
| O=C(CSc1ccc(-c2nc3ccccc3[nH]2)cn1)N1CCN(c2ccccc2F)CC1 | 88.4% | 53.6% | 90.4% | 70.9% | 86.5% | 93.2% | 49.1% | 77% | 28.2% | 14.6% | 52.5% | 50.2% | 37.4% | 107% | – | 95.4% | 80.7% | 89.4% | 29% | 50.7% |
| O=c1c2ccccc2nc(COc2ccccc2)n1/N=C/C=C/c1ccccc1 | 94.5% | 86.2% | 87.6% | 89.8% | 106% | 96.8% | 103% | 98.6% | 84.3% | 97.1% | 85.7% | 87.5% | 100% | 98.8% | 90% | – | 90.2% | 94.4% | 91.8% | 103% |
| Oc1ccc(CSc2nnc(-c3ccc(Oc4ccccc4)cc3)o2)c2cccnc12 | 39.9% | 23.6% | 23.8% | 2.75% (active) | 34.8% | -2.93% (active) | 60.3% | 78.9% | 16% | 26.9% | 32.2% | 23.5% | 24.2% | 48.3% | – | 22% | 26.1% | 10.4% | 12.6% | -28.7% (active) |
| O=C(/C=C/c1cccc(O)c1)c1ccc(O)cc1 | 107% | 98.4% | 65.6% | 72.6% | 98.3% | 75.1% | 65.3% | 114% | 37% | 91.7% | 13% | 18.7% | 83.7% | 91.4% | 96.2% | – | 80.2% | 101% | 71.4% | 14.3% |
| O=S(=O)(Nc1ccc2c(c1)OC(F)(F)O2)c1ccc(-c2cnc(C3CC3)o2)cc1 | 41.3% | 58% | 52.8% | 56.7% | 84.3% | 57.1% | 17.5% | 23.2% | 24.1% | 30.3% | 27.8% | – | 56.3% | 73.2% | 59.4% | 65.6% | 42.8% | 40.6% | 24.7% | 20.3% |
| O=C(/C=C/c1cn(-c2ccccc2)nc1-c1ccc(Cl)cc1)c1cc2ccccc2oc1=O | 88% | 79.8% | 31% | 39.8% | 113% | 59.9% | 29.2% | 111% | 50.7% | 55.3% | 45.2% | 70.8% | 52.8% | 98% | 57.2% | – | 35.4% | 66.5% | 71.9% | 82.8% |
| O=C(/C=C1\C=CN(CCCCF)c2ccccc21)n1ccc2ccccc21 | 103% | 90.7% | 94.6% | 74.2% | 117% | 97.6% | 87.5% | 135% | 96.4% | 105% | 107% | 102% | 106% | 99.2% | – | 95.9% | 74.9% | 119% | 108% | 126% |
| C#C[C@]1(O)CC[C@H]2[C@@H]3CC=C4c5sc(-c6ccc(OC)cc6)nc5CC[C@]4(C)[C@H]3CC[C@@]21C | 53.8% | 76.8% | 84.2% | 18.9% | 78% | 59.8% | 64.4% | 56% | 26.8% | 7.24% (active) | 23.5% | – | 84.6% | 71.2% | 97.9% | 53.8% | 70.2% | 2.91% (active) | 83.8% | 83.2% |
| O=C(NCCCNc1cc(-c2cn(-c3ccccc3)nc2-c2cccc(O)c2)ccn1)Nc1cccc(C(F)(F)F)c1 | 58.1% | 45.7% | 56.5% | 23.8% | 88.3% | 47.6% | 36.9% | 18.3% | 29.2% | 11.6% | 30.2% | 4.35% (active) | 56.1% | 56% | – | 57.5% | 44.2% | 7.27% (active) | 48.1% | 49.6% |
| Cc1ccc(NC(=O)c2ccc(CN3CCN(C)CC3)c(C(F)(F)F)c2)cc1Oc1ccc(-c2[nH]nc3ncnc(N)c23)cc1 | 84.1% | 109% | 80.7% | 83% | 119% | 83% | 92.1% | 113% | 8.05% (active) | 43% | 2.87% (active) | 18.1% | 94.5% | 95.3% | 90.7% | – | 82.7% | 72.8% | 52% | 113% |
| Clc1ccc(-c2csc(N/N=C/c3nc4ccccc4n3C3CC3)n2)cc1 | 106% | 92.2% | 104% | 84.3% | 85.6% | 104% | 89.7% | 108% | 93.7% | 98.2% | 96.6% | 100% | 99% | 99.7% | 101% | – | 111% | 106% | 102% | – |
| Nc1ccc(-c2nnc(SCc3ccc(O)c4ncccc34)o2)cc1 | 3.45% (active) | -5.86% (active) | 6.01% (active) | -12.5% (active) | 1.68% (active) | 2.17% (active) | 4.38% (active) | -40.1% (active) | 5.03% (active) | 5.7% (active) | 18.8% | -9.68% (active) | 8.94% (active) | 25% | – | -15.3% (active) | 0.429% (active) | -12.6% (active) | -9.89% (active) | 7.75% (active) |
| O=S(=O)(NCCCNc1nccc(-n2cnc3ccccc32)n1)c1ccc(F)cc1 | 85.8% | 61.2% | 89% | 59.3% | 91.9% | 81.1% | 71% | 70.6% | 49.1% | 33.2% | 36.8% | 57.7% | 62.5% | 98.6% | 44.2% | – | 91.8% | 82.4% | 64.3% | 86.7% |
| O=S(=O)(Nc1ccc(-c2nc(-c3cccc(O)c3)c(-c3ccnc(Br)c3)[nH]2)cc1)c1ccccc1 | 23.5% | 53.3% | 44.3% | 24.7% | 55.7% | 28.4% | 25.6% | 49.4% | -2.56% (active) | -20.9% (active) | -9.8% (active) | – | 9.98% (active) | 64.6% | 9.17% (active) | 54.7% | 42.1% | -0.856% (active) | 61.1% | 32.1% |
